# According to publication PMC12136788:
# Residue numbers refer to the chain shown, from its start. In all, about 5,800 sequences were measured (“enrichment r”: median about 0.54, highest 2% from about 16 on). This is one part of a sample in which the highest values are shown more often than they occur.
# B1: chr8:7990417:7990620:-|CDS|ENSG00000205989|control|control|control (ssRNA)
# RNA: GGGAGUUCUACAGUCCGACGAUCGAUGUCUGCAACAUAGUAGAAGAUCAAAUUGGUGCCUGCCGAAGAAGGAUGAAGUGCUGUAGAGCAUGGUGGAUUUUAAUGCCAAUUCCAACACCACUUAUCAUGUCAGAUUAUCAAGAACAACAGAGGAUUGAGCAUCA
# B2: chr20:37241422:37241523:+|3pUTR|ENSG00000118705|msi1_unk|FALSE|overlapping (ssRNA)
# RNA: GGGAGUUCUACAGUCCGACGAUCGUAUGAGAAGAAAAAUGGAAAAAAAAAACUUUAUUUAAAAAAGAAAAAAGUCCAGAUUGUAGUUAUACUUUUGCUUGUUUUUCAGUUUCCCCAACACACAGCAGAUACCUGGUGAGCUCACAACAGAGGAUUGAGCAUCA
# B3: chr8:80500255:80500365:+|CDS|ENSG00000205189|unk|total|mutant (ssRNA)
# RNA: GGGAGUUCUACAGUCCGACGAUCGAAAAACCAAACUACAAAAAGAUUUAUUUAUAAUAUUCCACCUAAUAAUGAAACGAAUUCCGAAGAUUGCUCAGUAAUGCAGCCACCUGUUGCCUAUCCAGAAGAAAAUACACUACUCAUCAACAGAGGAUUGAGCAUCA
# B4: chr2:30158716:30158817:+|CDS|ENSG00000119801|msi1|total|mutant (ssRNA)
# RNA: GGGAGUUCUACAGUCCGACGAUCGUUUGCCACUGAAGACAGCCAGCGAUAUAAGGAAGGCCGCGUGAUCCUGGAACGUGCUCCCGUUCGAGAGAGUGAGGGCUUUGAGGAGCAUGUACCAUCUGAUAACUCUUGAAGAUACAGCAACAGAGGAUUGAGCAUCA
# B5: chr5:115137525:115137627:-|CDS|ENSG00000152503|unk|FALSE|unique (ssRNA)
# RNA: GGGAGUUCUACAGUCCGACGAUCUUUAGCAGAAGAGGCUAUUCUUUGUUUUAUCUUAGUGUAAUGGAGAUACUGUUUUUUCUUAGUGUAAUGGAGAGAGGGCUAAAGAAGAAGCAAUUACACAUUUUGAAAAGCUCUUUGAAGCAACAGAGGAUUGAGCAUCA
# B6: ENSG00000115904:stop:overlap|stop_codon|ENSG00000115904|stop_codon|NA|stop_codon (ssRNA)
# RNA: GGGAGUUCUACAGUCCGACGAUCUUUUGCAACGAAUGGAAGAAUUUAUUGGAACAGUAAGAGAGCUGUACAGCCAUCAGAAUUAGUUGGAAGUGUGUGGACAAAAGAAGACAAAGAAAUUAACUCUCCUAAUCUUCUGAAAAUCAACAGAGGAUUGAGCAUCA
# B7: ENSG00000136451:be:win_1001|CDS|ENSG00000136451|bound_else_gene|NA|bound_elsewhere_windowed (ssRNA)
# RNA: GGGAGUUCUACAGUCCGACGAUCACCAAAAGCAGCAGCAGCAGCAGCAGCAGCAGCAGCAGCAGCAGCAACAACAACAACAACAACAUGUGACAAGCUGGCCAGGGAAGCAAGUAGAAACACUGAGACUGUGGGAAGAAGCUGCAACAGAGGAUUGAGCAUCA
# B8: chr12:122341087:122341188:-|CDS|ENSG00000130779|unk|FALSE|bound_elsewhere (ssRNA)
# RNA: GGGAGUUCUACAGUCCGACGAUCAGAAUUUGCUGAACUAAAAACACAAAUAGAGAAAAUGAGACUAGAUUACCAACACGAAAUAGAAAAUUUGCAGAAUCAACAAGACUCUGAACGGGCUGCCCAUGCUAAAGAGAUGGAAGCCAACAGAGGAUUGAGCAUCA
# B9: chr15:56434137:56434395:-|CDS|ENSG00000138587|control|control|control (ssRNA)
# RNA: GGGAGUUCUACAGUCCGACGAUCAGAGGAAGAGGAGAACUUUAGAAAAACUAUGCUAGCUAAAUUUGCUGAGGAUGAUCGAAUAGAAUUAAUGAAUGCUCAGAAACAAAGAAUGAAGCAGCUGGAACACAGGAGGGCUGUGGACAACAGAGGAUUGAGCAUCA
# B10: chr5:52955293:52955406:+|3pUTR|ENSG00000213949|unk|total|mutant (ssRNA)
# RNA: GGGAGUUCUACAGUCCGACGAUCUACCAACCAGUGUGAGCUGACUUCAGCACACCACUGAGACAGAUUACACGACCGACAGACCGACCGACCGACCGACCGACCGACCGACCGACCGACCGACCGAUAUUGACCGAGAACAUGCAACAGAGGAUUGAGCAUCA
# B11: chr5:52955293:52955406:+|3pUTR|ENSG00000213949|unk|FALSE|unique (ssRNA)
# RNA: GGGAGUUCUACAGUCCGACGAUCUACCAACCAGUGUGAGCUGACUUCAGCACACCACUGAGACAGAUUACACGAUAGACAGAUAGAUAGAUAGAUAGAUAGAUAGAUAGAUAGAUAGAUAGAUAGAUAUUGAUAGAGAACAUGCAACAGAGGAUUGAGCAUCA
# B12: chr12:122341087:122341188:-|CDS|ENSG00000130779|unk|total|mutant (ssRNA)
# RNA: B8 RNA with U50C, A51C, U65C, A66C, U83C, A84C
# B13: chr5:136977529:136977630:-|3pUTR|ENSG00000152377|msi1|FALSE|unique (ssRNA)
# RNA: GGGAGUUCUACAGUCCGACGAUCACAAGCCAUCUCUUUCAUUUCUGCUUGAAGCCCCUUGGCUGCAGCAAUCCUGUCUGCCAUAGGUUUCUUCCUUCCUUACCUACUCAAGGGCUUUUUCUAAGGCAUGCACACAUAUCUCCUCAACAGAGGAUUGAGCAUCA
# B14: chr12:100625254:100625355:+|3pUTR|ENSG00000139354|unk|total|mutant (ssRNA)
# RNA: GGGAGUUCUACAGUCCGACGAUCAUAUGUAUUAAAUAUGGAGUUCAUAUACCUGCUAAUAUCAACGGUGGUGCUCUUACUAUCCGUUAAUUGCAUUUUGGUUAAAAAAAAAAAAGCAACAGUUUGGCACUUGUCCUACAAAAGCAACAGAGGAUUGAGCAUCA
# Target: MSI1 full-length (mouse, UniProt Q61474 1-362)
# Sequence (Q61474 whole entry): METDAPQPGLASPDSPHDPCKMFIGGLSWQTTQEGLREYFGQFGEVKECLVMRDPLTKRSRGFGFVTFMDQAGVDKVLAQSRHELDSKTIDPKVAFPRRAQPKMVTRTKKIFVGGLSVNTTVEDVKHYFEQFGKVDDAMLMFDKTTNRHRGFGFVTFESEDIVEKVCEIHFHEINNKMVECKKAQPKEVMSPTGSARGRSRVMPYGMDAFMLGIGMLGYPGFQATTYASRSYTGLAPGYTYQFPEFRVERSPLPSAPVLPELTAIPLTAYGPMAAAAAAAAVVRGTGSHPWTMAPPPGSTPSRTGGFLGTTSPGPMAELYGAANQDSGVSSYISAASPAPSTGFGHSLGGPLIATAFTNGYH
# Assay: nsRBNS (natural sequence RNA bind-n-seq); RBNS binding buffer (assumed for nsRBNS): 25 mM Tris pH 7.5, 150 mM KCl, 3 mM MgCl2, 0.01% Triton X-100, 500 ug/ml BSA, 20 U/ml SUPERase-In, 4 C; UNK is unkempt and MSI1 is Musashi-1; names of the RNAs are library labels; protein concentration not given here; high values mean tight binding
row,Binder,binding signal
1,B1,0.446 enrichment R
2,B2,1.41 enrichment R
3,B3,3.62 enrichment R
4,B4,0.472 enrichment R
5,B5,2.18 enrichment R
6,B6,1.25 enrichment R
7,B7,0.597 enrichment R
8,B8,16.5 enrichment R
9,B9,3.42 enrichment R
10,B10,0.369 enrichment R
11,B11,67 enrichment R
12,B12,0.402 enrichment R
13,B13,0.506 enrichment R
14,B14,0.371 enrichment R
